Measured values published in PubChem BioAssay (NCATS).
Inconclusive results are not listed. Active and inactive are the calls of the source. Calls follow the shape of the dose curve; as a rule, active = well fitted curve in the direction sought with a large enough effect; inconclusive = small, poorly fitted or top-dose-only effect, or another doubt; inactive = no such curve, though single readings can be large; an effect the other way counts as inactive or inconclusive.

Assays:
[1] = qHTS assay for measurement of the activity of small molecule inhibitors on Zika virus induced Caspase-3 activity in human iPSC derived neural progenitor cells (hNPCs) (AID 1224857); also: nearly all actives have a fitted effect of over 65% in size
Method in brief: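 In medium with heparin 2 ug/ml and cyclopamine 2 uM, hNPCs (350 cells/well) received compound for one hour and then Zika virus at 2 FFU/cell; caspase activity was measured by Caspase-Glo 3/7 luminescence 6 h post-infection.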

[2] = qHTS assay for measurement of the activity of small molecule inhibitors on Zika virus induced Caspase-3 activity in human astrocytoma cells (AID 1224859)
Method in brief: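 A cell-based luminescent caspase-3/7 assay used SNB-19 cells infected with ZIKV (2 FFU/cell) for 6 h following 1 h compound pretreatment.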

[3] = P-glycoprotein substrates identified in KB-8-5-11 adenocarcinoma cell line, qHTS therapeutic library screen (AID 1346987); also: nearly all actives have a fitted effect of over 65% in size
Method in brief: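 Steps: plate 500 KB-8-5-11 cells/well in DMEM + 10% FCS (colchicine removed); pin compounds in dose-response; incubate 72 h, 37 degree C, 5% CO2; add CellTiter-Glo, 5 min; read luminescence.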

[4] = NS1 protein of Zika virus - qHTS assay to identify small molecule inhibitors in human HEK 293 cells (AID 1347053); also: series mostly up to about 46 µM; nearly all actives have a fitted effect of over 55% in size
Method in brief: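 HEK 293 cells pretreated with compound for 1 h, then infected with ZIKV MR766 (MOI 0.5) for 24 h at 37 C. NS1 detected by TR-FRET with two anti-NS1 antibodies; normalized to uninfected (0%) and infected (100%) wells.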

[5] = qHTS of pediatric cancer cell lines to identify multiple opportunities for drug repurposing: Primary screen for TC32 cells (AID 1347089); also: nearly all actives have a fitted effect of over 60% in size
Method in brief: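 Luminescent ATP read-out (CellTiter-Glo) of metabolically active TC32 cells after 48 h exposure. Concentration-response curves came from 11-point (MIPE, 0.78 nM–46 µM) or 8-point (NPC, 0.59 nM–46 µM) primary titrations; follow-up used 11 points.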

[6] = qHTS of pediatric cancer cell lines to identify multiple opportunities for drug repurposing: Primary screen for DAOY cells (AID 1347090); also: series mostly up to about 46 µM; nearly all actives have a fitted effect of over 55% in size
Method in brief: (§1)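 Eight- or eleven-point concentration series, 48 h treatment at 37 degrees C in growth media; readout CellTiter-Glo luminescence. Potency and efficacy were taken from the concentration-response curves.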

[7] = qHTS of pediatric cancer cell lines to identify multiple opportunities for drug repurposing: Primary screen for SJ-GBM2 cells (AID 1347091)
Method in brief: as §1

[8] = qHTS of pediatric cancer cell lines to identify multiple opportunities for drug repurposing: Primary screen for A673 cells (AID 1347092); also: nearly all actives have a fitted effect of over 45% in size
Method in brief: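 Cell viability of A673 measured by CellTiter-Glo ATP luminescence after 48 hours compound exposure. Dilution series spanned 0.78 nM to 46 µM (MIPE, 11-point) or 0.59 nM to 46 µM (NPC, 8-point); bortezomib 2.3 uM positive control.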

[9] = qHTS of pediatric cancer cell lines to identify multiple opportunities for drug repurposing: Primary screen for SK-N-MC cells (AID 1347093); also: potency is read from the fitted curve at half-maximal effect
Method in brief: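 Metabolically active cells were quantified by ATP-dependent luminescence (CellTiter-Glo, 15 min at room temperature) following 48 h treatment. Cells had been plated at 500-1,000 per well and settled for 5 h beforehand.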

[10] = qHTS of pediatric cancer cell lines to identify multiple opportunities for drug repurposing: Primary screen for BT-37 cells (AID 1347094); also: series mostly up to about 57 µM
Method in brief: (§2)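 Cells plated at 500-1,000/well in growth medium, compounds added after 5 h. MIPE tested at 11 points (from 0.78 nM), NPC at 8 points (from 0.59 nM). CellTiter-Glo luminescence after 48 h; concentration-response curves from primary screen.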

[11] = qHTS of pediatric cancer cell lines to identify multiple opportunities for drug repurposing: Primary screen for NB-EBc1 cells (AID 1347095)
Method in brief: as §2

[12] = qHTS of pediatric cancer cell lines to identify multiple opportunities for drug repurposing: Primary screen for U-2 OS cells (AID 1347096); also: nearly all actives have a fitted effect of over 50% in size
Method in brief: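 Cells (500-1,000/well) in growth media were settled 5 h at 37 degrees C, then given compounds for 48 h. Viability was read as CellTiter-Glo luminescence. Primary runs used MIPE at 11 points (0.78 nM-46 µM) and NPC at 8 points (0.59 nM-46 µM); follow-ups used 11 points.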

Measured: Potency

O=C(OCC(COC(=O)c1cccnc1)(COC(=O)c1cccnc1)COC(=O)c1cccnc1)c1cccnc1
inactive: [1] | [2] | [3] | [4] | [5] | [6] | [7] | [8] | [9] | [10] | [11] | [12]

CO[C@@]1(NC(=O)CSC[C@@H](N)C(=O)O)C(=O)N2C(C(=O)O)=C(CSc3nnnn3C)CS[C@@H]21
inactive: [1] | [2] | [3] | [4] | [5] | [6] | [7] | [8] | [9] | [10] | [11] | [12]

C[N+](C)(CCOc1ccccc1)Cc1cccs1
inactive: [1] | [2] | [3] | [4] | [5] | [6] | [7] | [8] | [9] | [11] | [12]

O=C(O)c1ccccc1S
inactive: [1] | [2] | [3] | [4] | [5] | [6] | [7] | [8] | [9] | [10] | [12]

OCCCc1ccccc1
inactive: [1] | [2] | [3] | [4] | [5] | [6] | [7] | [8] | [9] | [10] | [11] | [12]

CCCC(=O)O[C@]1(C(=O)COC(=O)CC)CC[C@H]2[C@@H]3CCC4=CC(=O)CC[C@]4(C)[C@H]3[C@@H](O)C[C@@]21C
inactive: [1] | [2] | [3] | [4] | [5] | [6] | [7] | [8] | [9] | [10] | [11] | [12]

Cc1ncc(CO)c(CO)c1O
inactive: [1] | [2] | [3] | [4] | [5] | [6] | [7] | [8] | [9] | [10] | [11] | [12]

CCOC(=O)OCC/C(SC(=O)OCC)=C(\C)N(C=O)Cc1cnc(C)nc1N
inactive: [1] | [2] | [3] | [4] | [5] | [6] | [7] | [8] | [9] | [10] | [11] | [12]

O=C(CCCCC(=O)Nc1c(I)cc(I)c(C(=O)O)c1I)Nc1c(I)cc(I)c(C(=O)O)c1I
inactive: [1] | [2] | [3] | [4] | [5] | [6] | [7] | [8] | [9] | [10] | [11] | [12]

CC(C)(C)C(O)/C=C/c1ccc2c(c1)OCO2 (stereo not given)
inactive: [1] | [2] | [3] | [4] | [5] | [6] | [7] | [8] | [9] | [10] | [11] | [12]

CC(C)(C)c1nnc(NS(=O)(=O)c2ccccc2)s1
inactive: [1] | [2] | [3] | [4] | [5] | [6] | [7] | [8] | [9] | [10] | [11] | [12]

C1N2CN3CN1CN(C2)C3
inactive: [1] | [2] | [3] | [4] | [5] | [6] | [7] | [8] | [9] | [10] | [11] | [12]

Cc1cc(C(C)(C)C)c(O)c(C(C)(C)C)c1
inactive: [1] | [2] | [3] | [4] | [5] | [6] | [7] | [8] | [9] | [10] | [12]

CC(=O)Nc1c(I)c(NC(C)=O)c(I)c(C(=O)O)c1I
inactive: [1] | [2] | [3] | [4] | [5] | [6] | [7] | [8] | [9] | [10] | [12]

O=C(O)CCCC[C@@H]1SC[C@@H]2NC(=O)N[C@@H]21
inactive: [1] | [2] | [3] | [4] | [5] | [6] | [7] | [8] | [9] | [11] | [12]

O=C(O)[C@@H](O)[C@H](O)[C@H](O)[C@@H](O)C(=O)O
inactive: [1] | [2] | [3] | [4] | [5] | [6] | [7] | [8] | [9] | [11]

C[N+]1(CC2COC(c3ccccc3)(c3ccccc3)O2)CCCCC1 (stereo not given)
inactive: [1] | [2] | [3] | [4] | [5] | [6] | [7] | [8] | [9] | [10] | [11] | [12]

CSc1ccc(/C=C2/C(C)=C(CC(=O)O)c3cc(F)ccc32)cc1
inactive: [1] | [2] | [3] | [4] | [5] | [6] | [7] | [8] | [9] | [10] | [11] | [12]

CCC(C(=O)NC(=O)NC(C)=O)c1ccccc1 (stereo not given)
inactive: [1] | [2] | [3] | [4] | [5] | [6] | [7] | [8] | [9] | [10] | [11] | [12]

CN1[C@@H]2CC[C@H]1CC(NC(=O)n1c(=O)[nH]c3ccccc31)C2 (stereo not given in full)
inactive: [1] | [2] | [3] | [4] | [5] | [6] | [7] | [8] | [9] | [10] | [11] | [12]

Cc1ccccc1N1CCN(CCc2nnc3n2CCCC3)CC1
inactive: [1] | [2] | [3] | [4] | [5] | [6] | [7] | [8] | [9] | [10] | [12]

O=C(OCC1(COC(=O)c2cccnc2)CCCC(COC(=O)c2cccnc2)(COC(=O)c2cccnc2)C1O)c1cccnc1
inactive: [1] | [2] | [3] | [4] | [5] | [6] | [7] | [8] | [9] | [10] | [11] | [12]

O=C(c1ccccc1)c1ccccc1
inactive: [1] | [2] | [3] | [4] | [5] | [6] | [7] | [8] | [9] | [10] | [11] | [12]

CO/N=C(/C(=O)N[C@@H]1C(=O)N2C(C(=O)OCOC(=O)C(C)(C)C)=C(C)CS[C@H]12)c1csc(N)n1
inactive: [1] | [2] | [3] | [4] | [5] | [6] | [7] | [8] | [11] | [12]
active: [9] 26.6 µM

COc1ccccc1OCC1CNC(=O)O1 (stereo not given)
inactive: [1] | [2] | [3] | [4] | [5] | [6] | [7] | [8] | [9] | [10] | [11] | [12]

CCCCCC[C@@H](CCC)C(=O)O
inactive: [1] | [2] | [3] | [4] | [5] | [6] | [7] | [8] | [9] | [10] | [11] | [12]

CCOC(=O)NNc1ccc(N(CC)CC(C)O)nn1 (stereo not given)
inactive: [1] | [2] | [3] | [4] | [5] | [6] | [7] | [8] | [9] | [10] | [11] | [12]

O=C(O)Cc1ccc(OCCNC[C@H](O)c2ccccc2)cc1
inactive: [1] | [2] | [3] | [4] | [5] | [6] | [7] | [8] | [9] | [10] | [11] | [12]

Cn1cc(S(C)=O)c(=O)c2ccc(F)cc21 (stereo not given)
inactive: [1] | [2] | [3] | [4] | [5] | [6] | [7] | [8] | [9] | [10] | [11] | [12]

CC1c2ccccc2CN1NC(=O)c1ccc(Cl)c(S(N)(=O)=O)c1 (stereo not given)
inactive: [1] | [2] | [3] | [4] | [5] | [6] | [7] | [8] | [9] | [10] | [11] | [12]

CCO[C@H](Cc1ccc(OCCc2ccc(OS(C)(=O)=O)cc2)cc1)C(=O)O
inactive: [1] | [2] | [3] | [4] | [5] | [6] | [7] | [8] | [9] | [10] | [11] | [12]

CCNC(=O)NCCCOc1cccc(CN2CCCCC2)c1
inactive: [1] | [2] | [3] | [4] | [5] | [6] | [7] | [8] | [9] | [11] | [12]

OCCc1ccccc1
inactive: [1] | [2] | [3] | [4] | [5] | [6] | [7] | [8] | [9] | [10] | [11] | [12]

CC(C)(C)C(=O)OCOC(=O)C1N2C(=O)CC2S(=O)(=O)C1(C)C (stereo not given)
inactive: [1] | [2] | [3] | [4] | [5] | [6] | [7] | [8] | [9] | [10] | [11] | [12]

O=C(O)CCC(=O)OC[C@@H](NC(=O)C(Cl)Cl)[C@H](O)c1ccc([N+](=O)[O-])cc1
inactive: [1] | [2] | [3] | [4] | [5] | [6] | [7] | [9] | [10] | [11] | [12]

COc1cc(C(=O)NC2CCCNC2)cc(OC)c1OC (stereo not given)
inactive: [1] | [2] | [3] | [4] | [5] | [7] | [8] | [9] | [11] | [12]

O=[N+]([O-])c1nccn1CO[C@@H](CO)[C@H](O)CO
inactive: [1] | [2] | [3] | [4] | [5] | [6] | [8] | [9] | [10] | [11] | [12]
